Inhibition data for 106 compounds are collected here from PubChem BioAssay AID1259343 (VanderVen Lab, College of Veterinary Medicine, Cornell …, 2017).

In all, about 6,200 compounds went through this assay and about 2,900 (47%) were called active. No stated cut-off is given here; in the data, active means inhibition above about 50%; inactive means the rest. The set was probably picked from earlier hits. This is one part of the list.

A short description of the assay: Mycobacterium tuberculosis growth inhibition, primary screen (AID 1259343). The following applies: inhibition: at 10 µM, active compounds read high; outcome: 10 uM.
A word on the inhibition: it is the drop in the measured response relative to a control, in per cent. For `CC1=CC(=NN=c2sc3ccccc3n2C)CC(C)(C)C1`, the inhibition is 95% (active).
With `CC(=O)Nc1ccc(CC(=O)OCc2ccc(F)cc2)cc1`, the inhibition is 37.7% (inactive).
For `Cc1ccc(-c2nc(COc3ccc(C)cn3)co2)cc1`, the inhibition is 58.5% (active).
Under `CCOc1ccccc1NC(=O)N1CCN(CCCOC(c2ccc(Cl)cc2)c2ccc(Cl)cc2)CC1` stands 16.6% (inactive); under `CC(=O)C1=NN(c2ccccc2)C2C(=O)N(c3ccc(Br)cc3)C(=O)C12` (stereo unspecified), 14.1% (inactive); under `O=C(Nc1ccc(-n2cccn2)cc1)C1CCN(CC2CCOC2)CC1` (stereo unspecified), 87.4% (active).
The result for `COc1cccc(C(=O)N2CCC(c3nc(-c4ccc(C(F)(F)F)cc4)no3)CC2)c1` reads 30.8% (inactive); that for `O=C(OCC1CC2CCC1C2)C(c1ccccc1)n1cccn1` (stereo unspecified), 92.2% (active); that for `O=C(c1ccc2ccccc2c1)C1CCCN(S(=O)(=O)Cc2ccccc2)C1` (stereo unspecified), 23.8% (inactive).
As to `O=C(NN=Cc1c[nH]c2ccc(Br)cc12)C1CC1`, the inhibition was 13.7% (inactive).
Under `Cc1ccc(NC2OC(CO)C(O)C(O)C2O)cc1Br` (stereo unspecified) stands 84.8% (active).
Under `CC1CCN(C(=O)Nc2ccc(Br)cc2)CC1` stands 30.1% (inactive).
For `CCc1cc(=O)[nH]c(-n2nc(C)cc2NC(=O)/C=C/c2ccc3c(c2)OCO3)n1`, the inhibition is 100% (active).
`O=C(NCC1CCCCO1)c1ccc2oc(CCCc3ccccc3)nc2c1` (stereo unspecified): the inhibition is 47% (inactive).
Under `O=C(COc1ccccc1)N1CCc2ccc(O)cc2C1` stands 68.5% (active).
In the case of `C(=Nn1c(-c2ccccc2)csc1=NCCc1ccccc1)c1ccccn1`, the inhibition is 21.8% (inactive).
The result for `CC1(C)C2CCC1(C)C(Nc1ncnc3sccc13)C2` (stereo unspecified) reads 41.4% (inactive); that for `COc1cccc(C(=O)Nc2ccc(Oc3ccc(F)cc3)nc2)c1OC`, 45% (inactive).
The result for `O=C(c1cc(COc2cncc(Cl)c2)on1)N(CCO)Cc1cccs1` reads 89.6% (active).
For `CC(C)(CNC(=O)c1ccccn1)c1ccccc1`, the inhibition was 65.7% (active).
Turning to `CN(CC1CCCO1)S(=O)(=O)c1ccc(C(=O)Nc2ccc3sccc3c2)cc1` (stereo unspecified), the inhibition is 92% (active).
Take `O=C(C=Cc1cccs1)NCc1ccc2c(c1)OCO2`: the inhibition was -6.77% (inactive).
Under `CCn1c2ccccc2c2cc(Nc3ccnc(NCCCN4CCOCC4)n3)ccc21` stands 53.6% (active); under `CC1(C(=O)NCc2cccc3ccccc23)CCN1CCCc1ccccc1` (stereo unspecified), 32.3% (inactive); under `c1ccc(-c2nc3cc4ccccc4cc3[nH]2)nc1`, 17.5% (inactive).
The result for `CC1CCC(NC(=O)COc2ccccc2Br)CC1` (stereo unspecified) reads 42.5% (inactive); that for `O=C(Nc1ccc2c(c1)CN(C(=O)CCCc1cccs1)CC2)c1ccccn1`, 54.1% (active); that for `N=c1oc2c([N+](=O)[O-])cc(Cl)cc2cc1-c1nc2ccccc2s1`, -34.4% (inactive).
The result for `Cc1nn(-c2ccccc2)c2[nH]cc(C(=O)NCc3ccccc3)c(=O)c12` reads 51.6% (active); that for `O=S(=O)(NCc1ccc(N2CCCC2)cc1)c1cccc(Br)c1`, 28.5% (inactive); that for `CCNC(=S)NN=C(C)c1cccs1`, 101% (active).
`CCCSc1nnc(NCc2ccc(OC)cc2)s1`: the inhibition was 33.5% (inactive).
The result for `c1cc(-c2cc3ccccc3o2)cc(-n2cnnc2)c1` reads 74.5% (active).
Under `CCCCOc1ccc(C(=O)Nc2cc(C)nn2-c2nc(C)c(C)c(=O)[nH]2)cc1` stands 16.8% (inactive); under `Cn1c(-c2cccc(C(F)(F)F)c2)cc2c(Nc3ccncc3)nccc21`, 97.1% (active).
In the case of `O=C1CCCCC1Sc1nn(-c2ccc(F)cc2)c(=S)s1` (stereo unspecified), the inhibition is 70.1% (active).
Under `O=C(NCCc1cccc(C(F)(F)F)c1)c1ccc(CSc2ncn[nH]2)o1` stands 36.7% (inactive); under `Oc1ccc(Oc2ncc(Cl)cc2Cl)cc1`, 38.9% (inactive); under `CCc1ccc(CN(C)Cc2nc(COc3ccccc3)no2)nc1`, 93.7% (active).
Under `Cc1cc(C(=O)N2CCC(N3CCCC(C(=O)N4CCOCC4)C3)CC2)no1` (stereo unspecified) stands -0.96% (inactive); under `Cc1ccc(CN(C)C(=O)c2cc(C(C)C)[nH]n2)o1`, 69.9% (active).
`Cc1nc(N)sc1-c1ccc([N+](=O)[O-])o1`: the inhibition was -7.32% (inactive).
Under `COC(=O)CC(=O)N1CCC(Cc2ccc(-c3ccccc3)cc2)CC1` stands 87% (active); under `O=C(NCCc1ccc(C(F)(F)F)cc1)C1=COCCO1`, 28.4% (inactive); under `CC(C)c1cc(C(=O)NC2CC2)nn1-c1nc2ccccc2s1`, 94.4% (active).
For `O=c1ccc(-c2cccc([N+](=O)[O-])c2)nn1Cc1c(F)cccc1Cl`, the inhibition was 21.1% (inactive).
For `Cc1ccc(NC(=O)C2CC(=O)N(C3CC3)C2)cc1C(F)(F)F` (stereo unspecified), the inhibition is 63.6% (active).
Turning to `CCCCCNC(=O)C1CCN(C(=O)c2oc3ccc(Cl)cc3c2C)CC1`, the inhibition was 29.4% (inactive).
Under `COc1c(F)c(F)c(C(=O)C2C(=O)C=C(c3c(F)c(F)c(OC)c(F)c3F)OC2=O)c(F)c1F` (stereo unspecified) stands 36.4% (inactive); under `O=C(NCCc1ccc(Br)s1)C1CCC1`, -26.3% (inactive); under `COc1c(F)cc(NS(=O)(=O)N(C)Cc2ccccc2)cc1F`, 31.6% (inactive).
The result for `CCOC(=O)c1nn(-c2ccc(C)cc2)c(=O)c2c(N)scc12` reads 60.8% (active); that for `CCOC(=O)c1nn(-c2ccc(C(C)C)cc2)c(=O)c2c(N)scc12`, 101% (active); that for `CC1=NN(c2nc(C)cc(C)n2)C(=O)C1Cc1ccccc1Cl` (stereo unspecified), -7.67% (inactive).
As for `Clc1ccc(Sc2ncccn2)cc1`, the inhibition was 2.73% (inactive).
Take `Cc1ccc(-n2c(SCC(=O)N3CCNC3=O)nc3sc4c(c3c2=O)CCC4)c(C)c1`: the inhibition was 91.2% (active).
On to `Cc1cc(N)n(-c2nc3c(cnn3-c3ccccc3)c(=O)[nH]2)n1`, for which the inhibition was 5.14% (inactive).
Regarding `OC(CN1CCCCCC1)CN1c2ccccc2Sc2ccccc21` (stereo unspecified), the inhibition is 40.6% (inactive).
Under `COc1c(Br)cc(Cl)cc1S(=O)(=O)NCCc1ccccc1` stands 18% (inactive); under `O=C1c2ccccc2S(=O)(=O)N1c1cccc(Cl)c1`, “inactive”; under `O=C(Nn1cnc2ccccc21)c1ccccc1SC1CCS(=O)(=O)C1` (stereo unspecified), -8.68% (inactive).
For `Clc1ccc(C2CC(c3ccc(Cl)cc3)n3nnnc3N2)cc1` (stereo unspecified), the inhibition was 66.5% (active).
Under `CCc1nnc(CNc2ccc3c(c2)OC(F)(F)O3)o1` stands 32.3% (inactive); under `CCN1CCc2c(sc(NC(=O)c3ccc(OC)c(OC)c3)c2-c2nc3ccccc3s2)C1`, 28.1% (inactive); under `O=C(Cn1ccc(=O)[nH]c1=O)NNc1ccc(Cl)c(Cl)c1`, 97.2% (active).
On to `Cc1ccc2nc(-c3ccccn3)c(NC(C)(C)CC(C)(C)C)n2c1`, for which the inhibition was 101% (active).
As for `O=S(=O)(CCNc1ccc(Br)cc1)c1ccc(Cl)cc1`, the inhibition was 93.3% (active).
For the compound `Cc1ccc(-n2nc(C)c3c(=O)c(C(=O)N4c5ccccc5CC4C)c[nH]c32)cc1` (stereo unspecified), the inhibition is 54.2% (active).
Regarding `O=C(c1ccccc1C(F)(F)F)N1CCC(c2nc(-c3ccc(Cl)cc3F)no2)CC1`, the inhibition is 15.5% (inactive).
The result for `Cc1cnc(CNC(=O)C2CC2c2ccc(F)c(F)c2)o1` (stereo unspecified) reads -29.9% (inactive).
The result for `S=c1[nH]nc(-c2ccccc2)c2ccccc12` reads 70.8% (active); that for `Cc1ccc(-n2[nH]c(C)c(N=Nc3cccc(-c4cccc(C(=O)O)c4)c3O)c2=O)cc1C`, 83.7% (active).
Under `CC(NC(=O)c1ccc(Br)o1)C1CC2CCC1C2` (stereo unspecified) stands 37.7% (inactive); under `Cc1ccc(C(=O)Nc2ccc(OCC#N)cc2)cc1C`, 22% (inactive); under `COc1cc(/C=C/C(=O)Nc2cc(C)nn2-c2nc(C)c(C)c(=O)[nH]2)cc(OC)c1OC`, 99.5% (active).
Turning to `Oc1ccc2[nH]c(-c3ccccc3)nc2c1CN1CCCCC1`, the inhibition is 13.3% (inactive).
Under `CCCc1cc(=O)[nH]c(-n2nc(C)cc2NC(=O)c2cccc(OC)c2)n1` stands 99.8% (active); under `Cc1cc(C)n(-c2cccc(CN(C)Cc3nc(-c4ccc5c(c4)OCO5)no3)c2)n1`, 45.7% (inactive); under `CC(=O)CSc1ncnc2sc3c(c12)CCC(C)C3` (stereo unspecified), 2.69% (inactive).
With `Cc1ccn2c(=O)nc(SCc3ccc(Br)cc3)nc2c1`, the inhibition was 1.95% (inactive).
As for `Cc1ccc(-c2noc(CSc3ncccn3)n2)cc1`, the inhibition was 42.6% (inactive).
`CCCNC(=O)c1ccc(Oc2ccc(F)cc2)cc1`: the inhibition is 90.3% (active).
Under `c1nc(NC23CC4CC(CC(C4)C2)C3)c2ccsc2n1` stands -13.2% (inactive); under `c1ccc(COc2ccc3c(C4CC4)noc3n2)cc1`, 76.3% (active).
Under `O=C(CSc1nc2ccccc2s1)NCCN1C(=O)SC(=Cc2ccc3c(c2)OCO3)C1=O` stands 4.39% (inactive); under `Cc1cccc(C(=O)NC(=NCCN2CCCC2)OCC(C)C)c1`, 5.15% (inactive).
As to `O=C(O)c1cc(-c2ccccc2Cl)nc2cc(-c3ccccc3)nn12`, the inhibition is 96.6% (active).
In the case of `Cc1ccc(OCc2cc(C(=O)NC(C)c3nc(-c4ccccc4)no3)no2)cc1C` (stereo unspecified), the inhibition is 23% (inactive).
`O=c1[nH]c2c(Cl)c(Cl)c(Cl)cc2o1`: the inhibition was 31.7% (inactive).
The result for `Cc1cn2nc(NC3CCCCCCC3)sc2n1` reads -9.07% (inactive); that for `Nc1ccc(Cl)c(Cl)c1`, 85.7% (active).
`Nc1ccc2oc(=O)ccc2c1`: the inhibition was 77.1% (active).
On to `O=c1c(Cl)c(Cl)cnn1Cc1cc(-c2cccs2)on1`, for which the inhibition is 99.8% (active).
Under `Cc1cc(NC(=O)Cc2cc(-c3cc4ccccc4o3)on2)no1` stands -32.2% (inactive); under `c1ccc2c(NCCNc3ncnc4ccccc34)cccc2c1`, 69.3% (active); under `FC(F)(F)c1ccc(Sc2ncccn2)nc1`, -12% (inactive).
For `Cc1ccc(NC(=O)CSc2nc(CC(=O)NCCC3=CCCCC3)cs2)cc1`, the inhibition is 81.6% (active).
Under `Cc1nc(-n2nc(-c3cccs3)cc2N)[nH]c(=O)c1C` stands 92.4% (active).
The result for `O=C(Nc1ccc2c(c1)CN(Cc1ccc(-n3cccn3)cc1)CC2)c1ccccn1` reads “inactive”; that for `Cc1cccc(NC(=O)C2CCN(c3c(F)cc(C#N)cc3F)CC2)n1`, 72.7% (active); that for `C#Cc1ccc(CN2CCC(C(=O)Nc3ccc(Oc4ccccc4)nc3)CC2)cc1`, -2.94% (inactive).
The result for `O=C1/C(=C\c2ccc(O)c(Cl)c2)CS(=O)(=O)C/C1=C/c1ccc(O)c(Cl)c1` reads -0.82% (inactive); that for `CC(C)(C)c1cc(C(=O)CCN2CCOCC2)cc(C(C)(C)C)c1O`, 102% (active); that for `CC(=O)c1cc(CN2CCC(C(=O)Nc3ccc(Oc4ccccc4)nc3)CC2)cs1`, 63.2% (active).
With `Cc1cc(C)c(C)c(C(=O)/C=C/C(=O)O)c1C`, the inhibition is 85.5% (active).
With `CN=c1scc(-c2ccccc2)n1N=Cc1cccc(C(F)(F)F)c1`, the inhibition was 1.23% (inactive).
